ChEMBL document CHEMBL1961873, “Compounds: GSK PKIS; Assays: Nanosyn kinase panel” (2012)

Experiments:
[1] = target: T1, Inhibitor of nuclear factor kappa-B kinase subunit epsilon (Homo sapiens) (UniProt Q14164); conditions: at 1 µM;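 further: reported values are averaged percent inhibition figures against human IKKε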
T1 sequence (whole entry): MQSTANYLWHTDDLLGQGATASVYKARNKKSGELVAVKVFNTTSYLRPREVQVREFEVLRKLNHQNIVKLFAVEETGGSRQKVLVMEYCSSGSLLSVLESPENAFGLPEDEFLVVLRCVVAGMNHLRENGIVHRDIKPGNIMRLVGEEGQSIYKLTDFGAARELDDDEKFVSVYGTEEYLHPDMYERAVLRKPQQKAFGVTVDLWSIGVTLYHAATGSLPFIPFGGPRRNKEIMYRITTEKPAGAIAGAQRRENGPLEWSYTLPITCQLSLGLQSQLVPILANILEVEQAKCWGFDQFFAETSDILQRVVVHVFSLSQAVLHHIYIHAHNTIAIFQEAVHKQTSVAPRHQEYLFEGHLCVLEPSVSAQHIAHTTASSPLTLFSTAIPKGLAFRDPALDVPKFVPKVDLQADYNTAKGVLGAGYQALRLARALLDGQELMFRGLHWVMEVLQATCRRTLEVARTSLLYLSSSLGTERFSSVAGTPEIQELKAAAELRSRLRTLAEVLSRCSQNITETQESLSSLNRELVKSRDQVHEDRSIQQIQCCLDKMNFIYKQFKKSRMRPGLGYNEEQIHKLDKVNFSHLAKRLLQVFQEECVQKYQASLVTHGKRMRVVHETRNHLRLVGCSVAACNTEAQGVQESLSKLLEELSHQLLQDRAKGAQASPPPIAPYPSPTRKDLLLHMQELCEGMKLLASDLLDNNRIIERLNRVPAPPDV

[2] = target: T2, Serine/threonine-protein kinase Nek1 (Homo sapiens) (UniProt Q96PY6); conditions: at 0.1 µM
T2 sequence (whole entry): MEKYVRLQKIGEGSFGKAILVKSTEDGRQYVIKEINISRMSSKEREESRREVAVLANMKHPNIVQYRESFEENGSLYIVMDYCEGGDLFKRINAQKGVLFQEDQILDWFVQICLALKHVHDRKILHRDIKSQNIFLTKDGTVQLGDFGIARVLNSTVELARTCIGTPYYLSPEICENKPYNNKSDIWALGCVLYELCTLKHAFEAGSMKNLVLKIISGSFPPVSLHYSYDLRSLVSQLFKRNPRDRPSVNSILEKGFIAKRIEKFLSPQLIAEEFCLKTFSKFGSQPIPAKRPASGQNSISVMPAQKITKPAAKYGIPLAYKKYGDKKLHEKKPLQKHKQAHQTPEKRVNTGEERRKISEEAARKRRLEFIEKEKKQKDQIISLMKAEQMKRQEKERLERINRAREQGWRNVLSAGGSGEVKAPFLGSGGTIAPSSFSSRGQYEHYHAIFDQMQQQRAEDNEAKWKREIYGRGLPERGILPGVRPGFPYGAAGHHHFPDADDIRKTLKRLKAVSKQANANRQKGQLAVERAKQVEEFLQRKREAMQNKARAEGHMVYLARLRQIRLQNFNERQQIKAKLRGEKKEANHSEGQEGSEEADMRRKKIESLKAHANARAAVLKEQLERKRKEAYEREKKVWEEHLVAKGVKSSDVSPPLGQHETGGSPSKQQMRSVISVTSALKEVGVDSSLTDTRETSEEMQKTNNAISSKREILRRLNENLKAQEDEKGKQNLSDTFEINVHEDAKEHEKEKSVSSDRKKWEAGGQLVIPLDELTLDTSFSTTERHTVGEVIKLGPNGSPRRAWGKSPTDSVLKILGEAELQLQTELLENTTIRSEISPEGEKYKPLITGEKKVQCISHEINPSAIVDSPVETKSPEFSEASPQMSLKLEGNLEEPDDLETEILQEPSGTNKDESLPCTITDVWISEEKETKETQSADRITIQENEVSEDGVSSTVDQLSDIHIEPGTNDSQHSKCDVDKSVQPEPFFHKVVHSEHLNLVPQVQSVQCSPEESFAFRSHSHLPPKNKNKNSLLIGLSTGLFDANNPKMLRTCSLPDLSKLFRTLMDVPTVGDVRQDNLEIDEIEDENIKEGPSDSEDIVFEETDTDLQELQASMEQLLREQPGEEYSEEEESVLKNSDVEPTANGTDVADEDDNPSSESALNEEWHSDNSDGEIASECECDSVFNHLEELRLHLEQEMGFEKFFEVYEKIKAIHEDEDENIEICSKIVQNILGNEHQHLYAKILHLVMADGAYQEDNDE

[3] = target: T2, Serine/threonine-protein kinase Nek1 (Homo sapiens); conditions: at 1 µM
[4] = target: T3, Serine/threonine-protein kinase Nek2 (Homo sapiens) (UniProt P51955); conditions: at 0.1 µM
T3 sequence (whole entry): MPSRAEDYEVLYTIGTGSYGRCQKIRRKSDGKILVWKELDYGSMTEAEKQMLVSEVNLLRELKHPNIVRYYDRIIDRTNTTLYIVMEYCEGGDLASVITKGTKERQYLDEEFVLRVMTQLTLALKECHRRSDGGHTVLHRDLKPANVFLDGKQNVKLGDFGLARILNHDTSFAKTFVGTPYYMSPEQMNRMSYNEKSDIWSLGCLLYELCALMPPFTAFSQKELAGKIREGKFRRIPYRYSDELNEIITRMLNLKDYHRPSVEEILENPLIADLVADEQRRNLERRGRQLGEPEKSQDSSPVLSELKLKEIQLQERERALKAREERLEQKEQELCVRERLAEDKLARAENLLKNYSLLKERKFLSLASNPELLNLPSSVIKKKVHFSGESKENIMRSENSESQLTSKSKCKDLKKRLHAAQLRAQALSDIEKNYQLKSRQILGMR

[5] = target: T3, Serine/threonine-protein kinase Nek2 (Homo sapiens); conditions: at 1 µM
[6] = target: Serine/threonine-protein kinase Nek6 (Homo sapiens) (UniProt Q9HC98); conditions: at 0.1 µM
[7] = target: Serine/threonine-protein kinase Nek6 (Homo sapiens) (UniProt Q9HC98); conditions: at 1 µM
[8] = target: Serine/threonine-protein kinase Nek7 (Homo sapiens) (UniProt Q8TDX7); conditions: at 0.1 µM
[9] = target: Serine/threonine-protein kinase Nek7 (Homo sapiens) (UniProt Q8TDX7); conditions: at 1 µM
[10] = target: T4, Serine/threonine-protein kinase Nek9 (Homo sapiens) (UniProt Q8TD19); conditions: at 0.1 µM
T4 sequence (whole entry): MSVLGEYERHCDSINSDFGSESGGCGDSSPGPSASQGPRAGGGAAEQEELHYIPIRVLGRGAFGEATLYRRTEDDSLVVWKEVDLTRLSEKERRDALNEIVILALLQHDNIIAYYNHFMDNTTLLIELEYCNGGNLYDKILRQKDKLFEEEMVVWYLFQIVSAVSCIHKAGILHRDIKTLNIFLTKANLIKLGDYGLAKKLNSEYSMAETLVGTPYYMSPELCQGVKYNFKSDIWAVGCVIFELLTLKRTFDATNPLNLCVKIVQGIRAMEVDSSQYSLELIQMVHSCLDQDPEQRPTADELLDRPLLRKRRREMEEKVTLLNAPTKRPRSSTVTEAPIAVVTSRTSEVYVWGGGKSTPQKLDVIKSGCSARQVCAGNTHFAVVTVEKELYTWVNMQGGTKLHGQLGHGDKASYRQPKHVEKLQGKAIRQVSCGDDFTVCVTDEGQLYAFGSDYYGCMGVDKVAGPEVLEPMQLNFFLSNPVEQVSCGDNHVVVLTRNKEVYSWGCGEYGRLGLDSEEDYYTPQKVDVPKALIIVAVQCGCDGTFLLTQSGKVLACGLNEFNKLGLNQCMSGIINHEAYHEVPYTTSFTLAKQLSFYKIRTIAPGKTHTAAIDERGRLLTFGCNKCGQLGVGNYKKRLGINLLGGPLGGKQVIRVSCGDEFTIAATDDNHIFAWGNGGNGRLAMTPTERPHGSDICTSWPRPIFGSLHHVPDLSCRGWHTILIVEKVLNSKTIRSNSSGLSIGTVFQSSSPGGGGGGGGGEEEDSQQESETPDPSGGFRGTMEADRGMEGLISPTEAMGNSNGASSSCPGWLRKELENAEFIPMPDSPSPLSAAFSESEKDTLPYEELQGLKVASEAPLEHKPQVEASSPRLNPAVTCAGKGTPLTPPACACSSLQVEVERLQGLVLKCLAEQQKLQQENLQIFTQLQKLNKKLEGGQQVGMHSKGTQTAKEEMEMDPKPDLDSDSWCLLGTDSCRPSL

[11] = target: T4, Serine/threonine-protein kinase Nek9 (Homo sapiens); conditions: at 1 µM
[12] = target: Serine/threonine-protein kinase PLK1 (Homo sapiens) (UniProt P53350); conditions: at 0.1 µM
[13] = target: Serine/threonine-protein kinase PLK1 (Homo sapiens) (UniProt P53350); conditions: at 1 µM
[14] = target: T5, Dual specificity protein kinase TTK (Homo sapiens) (UniProt P33981); conditions: at 0.1 µM
T5 sequence (whole entry): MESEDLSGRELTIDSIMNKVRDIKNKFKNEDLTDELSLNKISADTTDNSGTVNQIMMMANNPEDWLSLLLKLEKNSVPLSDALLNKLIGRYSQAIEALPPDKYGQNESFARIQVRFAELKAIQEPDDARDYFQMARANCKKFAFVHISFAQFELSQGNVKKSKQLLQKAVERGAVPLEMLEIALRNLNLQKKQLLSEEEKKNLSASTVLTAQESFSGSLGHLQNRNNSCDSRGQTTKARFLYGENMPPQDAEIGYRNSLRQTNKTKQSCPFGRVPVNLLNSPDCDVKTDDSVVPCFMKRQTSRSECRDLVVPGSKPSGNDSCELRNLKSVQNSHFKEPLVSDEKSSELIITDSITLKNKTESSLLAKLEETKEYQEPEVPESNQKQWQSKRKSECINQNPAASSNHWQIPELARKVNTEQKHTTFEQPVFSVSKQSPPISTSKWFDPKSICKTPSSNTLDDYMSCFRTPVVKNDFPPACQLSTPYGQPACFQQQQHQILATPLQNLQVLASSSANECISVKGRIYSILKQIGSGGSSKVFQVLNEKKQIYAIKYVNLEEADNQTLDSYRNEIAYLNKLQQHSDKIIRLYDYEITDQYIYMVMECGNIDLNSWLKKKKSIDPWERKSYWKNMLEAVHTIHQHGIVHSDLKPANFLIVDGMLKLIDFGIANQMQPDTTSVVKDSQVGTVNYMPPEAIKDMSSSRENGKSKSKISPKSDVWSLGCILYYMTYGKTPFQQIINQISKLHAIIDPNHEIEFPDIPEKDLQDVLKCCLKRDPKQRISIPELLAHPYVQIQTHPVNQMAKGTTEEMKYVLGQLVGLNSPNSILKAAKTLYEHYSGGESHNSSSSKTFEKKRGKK

[15] = test system: T6, Receptor-type tyrosine-protein kinase FLT3 (Homo sapiens), P36888 [D835Y]; conditions: at 1 µM
T6 sequence (whole entry): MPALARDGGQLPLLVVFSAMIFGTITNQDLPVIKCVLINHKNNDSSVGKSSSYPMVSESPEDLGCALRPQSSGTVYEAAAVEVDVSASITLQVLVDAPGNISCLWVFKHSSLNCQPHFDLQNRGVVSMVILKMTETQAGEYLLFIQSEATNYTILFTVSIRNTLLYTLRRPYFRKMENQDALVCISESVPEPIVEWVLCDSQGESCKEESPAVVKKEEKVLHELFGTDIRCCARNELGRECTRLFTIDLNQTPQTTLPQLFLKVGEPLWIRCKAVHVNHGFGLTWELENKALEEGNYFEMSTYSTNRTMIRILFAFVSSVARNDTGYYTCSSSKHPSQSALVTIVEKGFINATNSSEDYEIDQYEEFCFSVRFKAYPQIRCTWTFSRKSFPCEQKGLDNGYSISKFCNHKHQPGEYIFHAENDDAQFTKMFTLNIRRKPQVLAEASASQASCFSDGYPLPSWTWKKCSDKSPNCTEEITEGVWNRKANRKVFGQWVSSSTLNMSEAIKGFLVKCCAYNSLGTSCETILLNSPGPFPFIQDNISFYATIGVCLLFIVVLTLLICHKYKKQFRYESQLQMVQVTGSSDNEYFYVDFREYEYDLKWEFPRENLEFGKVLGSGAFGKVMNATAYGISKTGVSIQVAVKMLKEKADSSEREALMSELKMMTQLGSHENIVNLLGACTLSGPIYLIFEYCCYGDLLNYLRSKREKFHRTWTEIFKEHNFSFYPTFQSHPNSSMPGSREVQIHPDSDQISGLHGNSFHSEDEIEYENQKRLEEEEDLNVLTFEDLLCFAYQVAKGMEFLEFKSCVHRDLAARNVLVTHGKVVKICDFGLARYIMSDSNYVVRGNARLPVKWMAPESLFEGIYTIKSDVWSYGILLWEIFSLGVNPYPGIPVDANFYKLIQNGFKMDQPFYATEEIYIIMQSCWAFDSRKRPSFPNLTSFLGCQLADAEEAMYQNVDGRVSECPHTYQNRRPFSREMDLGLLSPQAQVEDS

[16] = target: Vascular endothelial growth factor receptor 3 (Homo sapiens) (UniProt P35916); conditions: at 0.1 µM
[17] = target: Vascular endothelial growth factor receptor 3 (Homo sapiens) (UniProt P35916); conditions: at 1 µM
[18] = target: Macrophage colony-stimulating factor 1 receptor (Homo sapiens) (UniProt P07333); conditions: at 0.1 µM
[19] = target: Macrophage colony-stimulating factor 1 receptor (Homo sapiens) (UniProt P07333); conditions: at 1 µM
[20] = target: Tyrosine-protein kinase Fyn (Homo sapiens) (UniProt P06241); conditions: at 0.1 µM
Chain of Tyrosine-protein kinase Fyn (Homo sapiens) (P06241 2-537 limits assumed): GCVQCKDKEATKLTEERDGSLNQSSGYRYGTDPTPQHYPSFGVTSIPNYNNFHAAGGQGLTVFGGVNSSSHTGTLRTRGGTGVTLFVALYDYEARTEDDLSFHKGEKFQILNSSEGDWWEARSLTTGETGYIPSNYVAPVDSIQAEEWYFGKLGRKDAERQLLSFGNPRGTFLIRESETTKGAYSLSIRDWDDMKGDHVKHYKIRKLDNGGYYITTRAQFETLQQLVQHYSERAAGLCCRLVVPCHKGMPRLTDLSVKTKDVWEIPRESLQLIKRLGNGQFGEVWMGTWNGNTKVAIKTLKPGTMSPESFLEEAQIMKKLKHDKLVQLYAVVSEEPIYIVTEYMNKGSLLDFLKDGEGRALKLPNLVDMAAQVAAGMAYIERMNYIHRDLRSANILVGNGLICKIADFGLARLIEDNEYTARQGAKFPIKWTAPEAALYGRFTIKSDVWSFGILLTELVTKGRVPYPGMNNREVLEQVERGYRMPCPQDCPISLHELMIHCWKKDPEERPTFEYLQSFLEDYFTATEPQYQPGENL

Chain of Serine/threonine-protein kinase PLK1 (Homo sapiens) (P53350 whole entry): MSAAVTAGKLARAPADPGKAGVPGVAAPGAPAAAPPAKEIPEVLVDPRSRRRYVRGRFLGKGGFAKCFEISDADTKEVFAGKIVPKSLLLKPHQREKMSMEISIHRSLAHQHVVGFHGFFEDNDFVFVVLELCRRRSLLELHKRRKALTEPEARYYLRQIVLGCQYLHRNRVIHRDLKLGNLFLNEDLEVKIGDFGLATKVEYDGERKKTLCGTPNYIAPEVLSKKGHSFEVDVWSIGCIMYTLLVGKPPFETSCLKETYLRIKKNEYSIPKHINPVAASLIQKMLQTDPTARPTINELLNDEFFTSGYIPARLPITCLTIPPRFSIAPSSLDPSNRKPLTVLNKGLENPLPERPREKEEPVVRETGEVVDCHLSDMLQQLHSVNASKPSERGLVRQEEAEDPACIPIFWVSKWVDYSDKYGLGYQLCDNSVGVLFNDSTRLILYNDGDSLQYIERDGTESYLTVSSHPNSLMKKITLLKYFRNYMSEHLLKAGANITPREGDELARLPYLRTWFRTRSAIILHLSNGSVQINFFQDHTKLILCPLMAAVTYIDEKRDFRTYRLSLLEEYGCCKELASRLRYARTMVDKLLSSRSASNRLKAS
Chain of Macrophage colony-stimulating factor 1 receptor (Homo sapiens) (P07333 whole entry): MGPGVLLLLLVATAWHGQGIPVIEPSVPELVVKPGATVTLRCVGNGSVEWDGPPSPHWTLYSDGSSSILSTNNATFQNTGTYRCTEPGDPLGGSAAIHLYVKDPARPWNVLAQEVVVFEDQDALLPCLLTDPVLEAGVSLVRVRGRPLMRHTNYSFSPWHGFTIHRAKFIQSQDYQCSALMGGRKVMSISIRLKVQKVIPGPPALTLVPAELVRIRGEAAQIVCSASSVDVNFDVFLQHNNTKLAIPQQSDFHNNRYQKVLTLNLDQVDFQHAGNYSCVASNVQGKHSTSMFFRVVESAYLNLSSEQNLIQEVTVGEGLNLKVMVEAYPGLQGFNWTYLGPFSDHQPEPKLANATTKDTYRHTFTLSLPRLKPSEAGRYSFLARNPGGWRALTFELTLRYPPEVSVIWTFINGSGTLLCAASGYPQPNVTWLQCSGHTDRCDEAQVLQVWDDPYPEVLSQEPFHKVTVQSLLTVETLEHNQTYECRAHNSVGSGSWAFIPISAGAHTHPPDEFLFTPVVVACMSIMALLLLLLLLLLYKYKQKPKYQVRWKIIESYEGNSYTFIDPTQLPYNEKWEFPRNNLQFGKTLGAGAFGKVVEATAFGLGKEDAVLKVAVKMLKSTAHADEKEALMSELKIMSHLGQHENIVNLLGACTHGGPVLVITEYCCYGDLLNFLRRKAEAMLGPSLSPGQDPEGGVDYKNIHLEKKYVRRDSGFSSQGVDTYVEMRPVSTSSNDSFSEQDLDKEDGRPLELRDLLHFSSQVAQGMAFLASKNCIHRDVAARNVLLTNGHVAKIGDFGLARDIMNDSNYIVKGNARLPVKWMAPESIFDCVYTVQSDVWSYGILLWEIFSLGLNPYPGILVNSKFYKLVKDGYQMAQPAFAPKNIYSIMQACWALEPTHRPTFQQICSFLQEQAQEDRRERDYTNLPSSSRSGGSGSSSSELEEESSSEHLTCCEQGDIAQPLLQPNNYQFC
Chain of Serine/threonine-protein kinase Nek6 (Homo sapiens) (Q9HC98 whole entry): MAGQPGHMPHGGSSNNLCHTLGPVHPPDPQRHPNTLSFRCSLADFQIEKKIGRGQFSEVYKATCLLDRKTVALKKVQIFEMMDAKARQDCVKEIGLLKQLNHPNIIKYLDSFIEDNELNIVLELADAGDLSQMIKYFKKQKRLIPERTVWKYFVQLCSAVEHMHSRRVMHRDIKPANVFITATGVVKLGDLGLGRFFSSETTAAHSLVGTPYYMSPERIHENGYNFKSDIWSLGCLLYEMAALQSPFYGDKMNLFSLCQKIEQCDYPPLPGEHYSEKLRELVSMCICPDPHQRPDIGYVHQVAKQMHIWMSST
Chain of Vascular endothelial growth factor receptor 3 (Homo sapiens) (P35916 whole entry): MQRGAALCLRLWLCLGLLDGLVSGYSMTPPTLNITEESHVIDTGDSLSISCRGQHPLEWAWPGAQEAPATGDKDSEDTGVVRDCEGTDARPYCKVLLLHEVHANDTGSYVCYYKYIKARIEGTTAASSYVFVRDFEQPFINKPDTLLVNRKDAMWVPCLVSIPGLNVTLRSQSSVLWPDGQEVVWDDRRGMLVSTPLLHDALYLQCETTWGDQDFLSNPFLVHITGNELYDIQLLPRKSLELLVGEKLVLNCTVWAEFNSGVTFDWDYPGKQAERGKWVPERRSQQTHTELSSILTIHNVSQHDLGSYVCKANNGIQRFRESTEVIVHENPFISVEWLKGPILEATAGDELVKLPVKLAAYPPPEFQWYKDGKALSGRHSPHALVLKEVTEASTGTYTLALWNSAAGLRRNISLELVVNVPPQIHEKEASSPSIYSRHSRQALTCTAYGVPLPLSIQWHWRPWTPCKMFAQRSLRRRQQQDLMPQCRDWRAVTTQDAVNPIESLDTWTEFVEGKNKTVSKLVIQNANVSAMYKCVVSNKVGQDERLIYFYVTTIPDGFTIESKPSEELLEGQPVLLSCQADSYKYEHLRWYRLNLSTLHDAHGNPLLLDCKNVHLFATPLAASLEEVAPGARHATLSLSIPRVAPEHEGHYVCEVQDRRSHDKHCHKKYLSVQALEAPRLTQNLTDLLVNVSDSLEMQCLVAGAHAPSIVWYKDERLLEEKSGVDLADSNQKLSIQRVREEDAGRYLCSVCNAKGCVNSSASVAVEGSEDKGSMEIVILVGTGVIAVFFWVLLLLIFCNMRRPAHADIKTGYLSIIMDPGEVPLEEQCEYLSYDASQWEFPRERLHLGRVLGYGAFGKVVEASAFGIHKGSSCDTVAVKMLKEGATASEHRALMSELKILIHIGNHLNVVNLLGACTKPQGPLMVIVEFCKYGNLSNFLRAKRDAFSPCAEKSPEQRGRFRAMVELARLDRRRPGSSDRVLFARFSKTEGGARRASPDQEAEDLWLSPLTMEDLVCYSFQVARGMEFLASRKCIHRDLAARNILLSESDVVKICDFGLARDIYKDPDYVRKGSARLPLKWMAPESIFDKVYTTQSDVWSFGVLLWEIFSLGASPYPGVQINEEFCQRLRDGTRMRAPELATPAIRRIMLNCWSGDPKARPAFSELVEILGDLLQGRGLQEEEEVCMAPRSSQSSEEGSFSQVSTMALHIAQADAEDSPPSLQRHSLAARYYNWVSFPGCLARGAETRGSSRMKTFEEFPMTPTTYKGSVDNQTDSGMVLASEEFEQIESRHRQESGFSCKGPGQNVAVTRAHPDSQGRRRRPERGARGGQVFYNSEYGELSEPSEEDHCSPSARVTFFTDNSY
Chain of Serine/threonine-protein kinase Nek7 (Homo sapiens) (Q8TDX7 whole entry, looked up): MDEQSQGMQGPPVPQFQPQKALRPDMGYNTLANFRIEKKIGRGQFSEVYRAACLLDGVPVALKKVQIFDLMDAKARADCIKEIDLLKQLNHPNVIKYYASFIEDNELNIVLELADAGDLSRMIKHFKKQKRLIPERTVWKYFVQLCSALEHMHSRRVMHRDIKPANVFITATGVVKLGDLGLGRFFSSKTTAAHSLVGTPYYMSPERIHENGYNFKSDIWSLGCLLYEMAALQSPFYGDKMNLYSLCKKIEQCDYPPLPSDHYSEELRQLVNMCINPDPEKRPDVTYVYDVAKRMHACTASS

| Structure (SMILES) | inhibition [1] [%] | inhibition [2] [%] | inhibition [3] [%] | inhibition [4] [%] | inhibition [5] [%] | inhibition [6] [%] | inhibition [7] [%] | inhibition [8] [%] | inhibition [9] [%] | inhibition [10] [%] | inhibition [11] [%] | inhibition [12] [%] | inhibition [13] [%] | inhibition [14] [%] | inhibition [15] [%] | inhibition [16] [%] | inhibition [17] [%] | inhibition [18] [%] | inhibition [19] [%] | inhibition [20] [%] |
| --- | --- | --- | --- | --- | --- | --- | --- | --- | --- | --- | --- | --- | --- | --- | --- | --- | --- | --- | --- | --- |
| CNC(=O)c1cncc(/C=C/c2ccccc2Cl)c1 | 2.69 | -0.35 | 1.83 | -0.6 | -0.78 | 1.4 | 5.65 | -1.23 | -1.28 | 1.21 | 3.22 | -0.94 | -0.72 | 1.16 | 7.46 | 15.2 | 13.6 | 3.45 | 4.05 | 2.42 |
| NS(=O)(=O)c1ccc(N/N=C2\C(=O)Nc3ccc4ncccc4c32)cc1 | 44.7 | 1.98 | 5.54 | 3.42 | 4.79 | -0.98 | -0.3 | 4.59 | 7.69 | 9.44 | 41 | 2.36 | 2.5 | 61.2 | 80.4 | 43.9 | 86 | 34.8 | 79.3 | 8.75 |
| Cc1cccc(Nc2ncc(-c3ccccc3)o2)c1 | 6.48 | 4.04 | 3.56 | 3.46 | 3.62 | 0.75 | 2.04 | 2.47 | 4.58 | 8.57 | 4.73 | 2.24 | 6.33 | 6.38 | 18.6 | 5.49 | 9.11 | 9.54 | 25.7 | 3.07 |
